Screening results from PubChem.
Only a selection was taken, and hits are over-represented in it overall.
Dicer processing: human Dicer pre-microRNA cleavage inhibition; Q9UPY3; z-score at 25 µM; 47,000 compounds, 6% hits; cat-ELCCA pre-miR-21 Dicer processing, chemiluminescence; active compounds read high; in the data active = z-score above about 3, passing the limit was not always enough;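 note: plate controls were vehicle for no effect and no enzyme for full effect; higher signal means more uncleaved substrate so more Dicer inhibition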
Numbers without * were called inactive.

SMILES | Dicer processing
Cc1cc(C)c(NC(=S)N(C)C)cc1C | -1
COC(=O)c1sc(C(F)(F)F)c(-c2ccccc2)c1S(=O)(=O)Oc1cccc(C)c1 | -0.2
COc1ccc(C2C(C#N)=C(C)NC3=C2C(=O)CC(c2ccc(Cl)cc2)C3)cc1 (stereo not drawn) | 0.16
Nc1cccc(-c2nc3ccccc3o2)c1 | 0.17
CC1CCCN(C(=S)NC2CC3CCC2C3)C1 (stereo not drawn) | -0.56
COc1cccc(Nc2nc(N)nc(CN3CCc4ccccc4C3)n2)c1 | 0.68
CCCCCN1C(=O)C(=O)c2ccccc21 | -0.06
Nc1cccc(-c2csc(N)n2)c1 | -1.3
CCc1cc2c(=O)c(-c3nc4ccccc4n3C)c(C)oc2cc1O | 1.3
CCN1C(=O)C2(/C(=C(/O)c3ccc(OC)c(C)c3)C(=O)C(=O)N2CCN(C)C)c2ccccc21 (stereo not drawn) | -4
N#C/C=C(\Nc1ccc(F)cc1F)c1ccccc1Cl | -0.43
COc1ccccc1C1N(c2ccccc2)OC(=O)N1c1ccccc1 (stereo not drawn) | 0.2
FC(F)(F)c1cccc(CSc2ncc(C(F)(F)F)cc2C(F)(F)F)c1 | 3*
COc1ccccc1Nc1cccccc1=O | 2.7
Cc1[nH]c2ccccc2c1C(=O)CSc1nnc(Cc2cccs2)n1C | 3.4*
Clc1ccc(Cc2nc(-c3ccccc3)cs2)cc1 | -0.36
COc1ccc(-c2noc(COc3ccc(Br)cc3)n2)cc1 | 4.1*
Nc1ccccc1SC(CC(=O)c1ccccc1)c1cccc(Cl)c1 (stereo not drawn) | 0.32
COc1ccc(OC)c(NC(=O)CSc2nc3ccccc3nc2N2CCCC2)c1 | 1.4
CCCOC(=O)c1c(NC(=O)Cn2nc([N+](=O)[O-])cc2C)sc2c1CCCC2 | 4.3*
COC(=O)c1cc(S(=O)(=O)N2CCC(Cc3ccccc3)CC2)oc1C | -0.39
Cc1cc(Oc2nc3c(c(=O)n(C)c(=O)n3C)n2C)cc(C)c1Cl | 3.8*
CC1=CCC2C(=O)N(c3cc(C)on3)C(=O)C2C1 (stereo not drawn) | -0.01
O=C(CSc1nc(O)cc(=O)n1-c1ccccc1F)N1CCc2ccccc21 | 5.5*
c1ccc(-c2nc3ccccc3o2)c(-c2nc3ccccc3o2)c1 | 0.44
SMILES | Dicer processing
CSc1nc(CSc2ccc(Cl)cc2)nc(C2CC2)c1C#N | 6.9
COC(=O)c1sccc1Oc1ccc(Cl)cc1N1C(=O)CCC1=O | 1.5
O=C1CCC(=O)N1CNc1ccc(C(F)(F)F)cc1 | 0.65
Cc1cc(C)c2c(=O)c(/C=C3/SC(=S)N(c4ccc(F)cc4)C3=O)coc2c1 | 5.5*
O=C(O)CS(=O)(=O)/C=C/c1ccccc1 | 19*
CCS(=O)(=O)N1CCN(Cc2cc(Br)ccc2O)CC1 | 4.9*
CCCC(=O)N(c1ccc2oc(=O)sc2c1)S(=O)(=O)c1ccc(OCC)cc1 | -0.94
Cc1nnc(N2C(=O)C(O)=C(C(=O)c3ccco3)C2c2ccc(Cl)cc2)s1 (stereo not drawn) | 4.2*
COC(=O)c1c(NC(=O)CCC(=O)O)sc2c1CC(C)(C)OC2 | 0.59
Cc1ccccc1-c1nc2cc(N)ccc2o1 | 5.7
COc1ccc(C(=O)c2oc3ccc(Cl)cc3c2N)cc1 | 0.05
O=C(Nc1ccc2c(c1)OCCO2)c1cc2ccccc2o1 | 0.46
COC(=O)c1cc(-c2ccc(S(=O)(=O)Nc3cscc3C(=O)OC)cc2)c(C(F)(F)F)s1 | 1.1
COc1ccc(-c2c(-c3ccc(OC)c(OC)c3)c(C)n(C)c2C)cc1OC | -0.69
CCN(CC)c1ccc(Nc2cc(C)nc3ncnn23)c(C)c1 | -0.45
Nc1ccc(C(=O)NCC(=O)O)cc1 | 2
CCN(Cc1c(C(=O)O)nnn1-c1nonc1N)c1ccccc1 | 2.6
O=C(NNC1=NCCN1Cc1ccccc1)c1ccccc1Cl | -1.8
O=C(Cc1ccccc1Cl)NC1(O)C(=O)c2ccccc2C1=O | -8.1
COC(=O)c1ccc2nc(C)c(C)nc2c1 | 2.4
CCN1C(=O)C(O)(CC(=O)c2ccc(C)cc2C)c2ccccc21 (stereo not drawn) | 0.59
CC1=C(C(=O)OCCOC(C)C)C(c2coc3ccc(C)cc3c2=O)C2=C(CCCC2=O)N1 (stereo not drawn) | 7.2*
COc1cccc(/C=N/c2c(-c3ccccc3)c(C(F)(F)F)nn2C)c1OC | -0.17
CC(C)CNC(=O)c1cc2n(n1)C(C(F)(F)F)CC(c1ccco1)N2 (stereo not drawn) | -0.16
CCC(=O)Nc1nc(NC(=O)CC)nc(-c2ccccc2C)n1 | 2.9
O=[N+]([O-])c1ccc2nc3c(O)c4ccccc4c(O)c3nc2c1 | 2.7
